# Sampled rows, rich in hits. Any-hit rate of the full collection: about 2%.
# ABHD5-PLIN5 inh: ABHD5-PLIN5 interaction inhibitors, primary screen, cell lysate, split luciferase complementation, luminescence; Perilipin-5 (Homo sapiens) + 1-acylglycerol-3-phosphate O-acyltransferase ABHD5 (Homo …; Split G. princeps luciferase complementation, 4 h; 0.78% of 360,000 active; inhibition, % at 4 µM;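 active means inhibition above the mean inhibition across every tested compound plus 3 SD, cut at about 22% in these data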;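 further: 0% = DMSO only wells and the 100% control is not disclosed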
# TLR9-MyD88 block: inhibitors of TLR9-MyD88 association in cells, primary screen, cell-based, CHO, BLA complementation, fluorescence; Toll-like receptor 9 (Homo sapiens) + Myeloid differentiation primary response protein …; CCF4 FRET ratio; inhibition, % at 4.98 µM; 0.21% of 340,000 active;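 active means inhibition above the mean over all tested compounds plus 3 SD, cut at about 21% in these data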;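 further: 0% = DMSO only wells and 100% = clavulanate BLA inhibitor control wells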
# NOD2-RIPK2 inh: NOD2-RIPK2 binding disruptors in cells, primary screen, fluorescence, CHO cells, BLA complementation; Receptor-interacting serine/threonine-protein kinase 2 (Homo sapiens), O43353; CCF4 ratio; inhibition, % at 4.98 µM; 0.38% of 360,000 active; AID 624267, 2012; in the data active means inhibition above about 21%;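 further: 0% = vehicle only and 100% = reference blocker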
# TLR4-MyD88 BLA: inhibitors of TLR4-MyD88 association in cells, primary screen, cell-based, HeLa CL3-4, BLA complementation, FRET ratio; 0.18% of 200,000 active; Toll-like receptor 4 (Homo sapiens) + Myeloid differentiation primary response protein …; AID 861, 2007; HeLa CL3-4 TLR4/MyD88 BLA complementation; inhibition, % at 8.4 µM; in the data active means inhibition above about 25%;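 further: 0% = vehicle and 100% = reference inhibitor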
# B2AR ag: beta2AR agonists driving receptor internalization, primary screen, cell-based, FAP fluorogen, flow cytometry; Beta-2 adrenergic receptor (Homo sapiens), P07550; AID 504454, 2011; Am2.2-beta2AR cells; response, % (test concentration not listed); 0.43% of 340,000 active;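 active means response above a set limit, near 3 SD of response in nonfluorescent compounds, cut at about 42% in these data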
# Exocytosis inh: LAMP-1 surface exposure blockers, TALL-104 cells – cell-based, flow cytometry, MLPCN library, primary screen; TALL-104 LAMP-1 surface exposure; cells stimulated with thapsigargin and PMA; inhibition, % at 10 µM; 0.66% of 360,000 active; AID 651702, 2012;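 active means inhibition above about 55%, limit read from the data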
# B2AR ag CP1: beta2AR agonists via receptor internalization, confirmation, cell-based, FAP fluorogen, flow cytometry, single point, cherry pick 1; shares compounds with B2AR ag; Am2.2-beta2AR cells, FAP surface receptor; stronger effect = lower value; percent response (surface receptor), % at 10 µM; 25% of 1,100 active; AID 540358, 2011;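 active means surface receptor percent response at or below 58%, roughly 3 SD from nonfluorescent compounds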
# B2AR FAP counter: fluorescence artifact in beta-2AR agonist FAP counterscreen | shares compounds with B2AR ag | Am2.2 cells, FAP fluorogen flow cytometry; stronger effect = lower value | 1,100 tested, under 10 active | calls only at 10 µM | AID 588765;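 active means percent response below a set limit in fluorescence channel 1 and below 50% in channel 8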
# TLR9-MyD88 cf: TLR9-MyD88 association inhibitors, retest, confirmation, cell-based, CHO, BLA complementation, fluorescence, triplicate | inhibition, % at 4.98 µM | AID 540250, 2011 | 51% of 680 active | shares compounds with TLR9-MyD88 block | CCF4 FRET ratio;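 active means mean inhibition across three repeats above about 21% taken from the earlier screen, limit read from the data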;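 further: blue over green emission ratio reports constitutive TLR9 MyD88 association via BLA complementation; 0% = DMSO vehicle wells and 100% = clavulanate BLA inhibitor wells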
# BLA nonselective: beta-lactamase reporter inhibitors in CHO cells, artefact control for TLR9-MyD88 binding inhibitor project, cell-based, fluorescence; inhibition, % at 4.98 µM; 7% of 680 active; AID 540251, 2011; shares compounds with TLR9-MyD88 block; CHO-BLA cells, CCF4 FRET ratio, BLA reporter;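 active means mean inhibition above a 50% cutoff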;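 further: counterscreen of TLR9-MyD88 hits on CMV-driven BLA in CHO-K1 cells; 0% = DMSO alone and 100% = clavulanate blocking BLA; higher means less blue over green ratio so more BLA blockade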
# TLR9 CHO tox: CHO cell viability loss – luminescence, single concentration, cytotoxicity control for TLR9-MyD88 binding inhibitor project; shares compounds with TLR9-MyD88 block; TLR9-MyD88 CHO cells cytotoxicity; inhibition, % at 4.98 µM; 39% of 680 active; AID 588336, 2011; in the data active means inhibition above about 11%
# ABHD5 PLIN5 conf: ABHD5-PLIN5 interaction inhibitors, confirmation, biochemical, luminescence | shares compounds with ABHD5-PLIN5 inh | inhibition, % at 4 µM | 67% of 2,200 active | AID 651612, 2012; in the data active means inhibition above about 23%;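 further: 0% = DMSO vehicle wells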
# HNF4 counter: HNF4 dimerization inhibitors, counter-screen for ABHD5-PLIN5 interaction inhibitor project, biochemical, split-luciferase complementation, luminescence. 77% of 2,200 active. shares compounds with ABHD5-PLIN5 inh. inhibition, % at 4 µM. AID 651674, 2012;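 active means mean inhibition across replicate wells exceeding the computed hit threshold, cut at about 13% in these data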;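 further: light from luciferase halves that rejoin when HNF4 fusion proteins dimerize; 0% = DMSO only wells and the 100% control is not given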
# Target sequence (P41235 whole entry, looked up, the tested form may be a part): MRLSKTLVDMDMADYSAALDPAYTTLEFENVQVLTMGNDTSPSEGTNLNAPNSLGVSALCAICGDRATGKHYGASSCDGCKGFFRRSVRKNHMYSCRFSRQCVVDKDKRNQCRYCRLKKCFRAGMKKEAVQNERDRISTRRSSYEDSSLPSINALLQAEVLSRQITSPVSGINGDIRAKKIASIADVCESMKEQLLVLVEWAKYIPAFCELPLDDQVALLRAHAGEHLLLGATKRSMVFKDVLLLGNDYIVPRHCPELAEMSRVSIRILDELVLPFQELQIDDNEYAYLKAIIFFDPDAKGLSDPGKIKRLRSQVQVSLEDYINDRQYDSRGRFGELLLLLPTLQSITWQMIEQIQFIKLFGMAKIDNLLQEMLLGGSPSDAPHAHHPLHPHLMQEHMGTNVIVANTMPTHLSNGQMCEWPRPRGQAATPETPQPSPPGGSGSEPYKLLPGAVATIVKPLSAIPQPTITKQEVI
# An asterisk follows results filed as active; i = inactive; x = no result given; ! = repeats disagree.
SMILES,ABHD5-PLIN5 inh,TLR9-MyD88 block,NOD2-RIPK2 inh,TLR4-MyD88 BLA,B2AR ag,Exocytosis inh,B2AR ag CP1,B2AR FAP counter,others
CCC1(c2ccccc2)NC(=O)N(CC(=O)N(C)Cc2c(F)cccc2Cl)C1=O (configuration not stated),-0.3,0.7,2.2,x,82.4*,-17.0,101.0,i,
CCc1nc2c(OCC3CCCCC3)cccn2c1N(C)C(=O)c1ccccc1F,-4.9,x,7.8,x,x,6.9,x,x,
Cc1noc(NS(=O)(=O)c2ccc(NC(=O)C34CC5CC(C3)CC(n3cnc(Cl)n3)(C5)C4)cc2)c1C,-1.9,12.7,-2.0,9.5,74.0*,-6.6,84.0,i,
CCCCCCCCCCOC(=O)Cn1c(COc2ccccc2C)[n+](C)c2ccccc21,24.2*,13.6,22.4*,x,68.3*,79.8*,104.8,i,ABHD5 PLIN5 conf=8.7;HNF4 counter=8.6
CCN(CC)c1nc(SCCOC(=O)Nc2ccccc2)nc(N(CC)CC)n1,-28.9,-7.5,-7.1,-2.6,43.9*,16.2,105.8,i,
O=c1[nH]c2ccccc2cc1CN(Cc1cccnc1)S(=O)(=O)c1ccc(Cl)cc1,4.2,5.9,-2.5,x,-9.0,-1.5,153.2,i,
O=C(c1cc2c(ccc3ccccc32)o1)N1CCN(c2ncc(C(F)(F)F)cc2Cl)CC1,1.5,13.3,-1.7,1.0,97.9*,-1.5,13.4*,i,
CN1CCCC(CC2c3ccccc3Sc3ccccc32)C1 (configuration not stated),14.9,-4.6,-5.6,x,36.9,1.0,80.5,i,
CC(NC(=O)C1CCCN1S(=O)(=O)c1cccc2cccnc12)c1ccccc1 (configuration not stated),8.1,-0.1,-7.7,-2.7,56.1*,0.6,105.7,i,
O=C(CCCn1cnc([N+](=O)[O-])n1)Nc1cccc(Cl)c1Cl,-2.3,6.2,-4.7,-11.3,-2.0,-2.2,x,x,
CCCNC(=O)Nc1ccc2c(c1)OC[C@H](C)N(C(=O)C1CCCCC1)C[C@@H](C)[C@H](OC)CN(C)C2=O,-3.1,x,0.2,x,x,5.7,x,x,
CC(=O)Nc1ccc(S(=O)(=O)N(Cc2ccco2)Cc2cc3ccccc3[nH]c2=O)cc1,11.1,-29.2,-5.3,x,106.3*,2.5,23.5*,i,
Cc1oc(CC(C)C)cc1C(=O)Nc1cccc2ccccc12,-11.6,-5.0,-3.6,-2.0,42.7*,0.0,98.9,i,
CCOC(=O)c1ccc(NC(=O)Cn2nnc(-c3ccccc3)n2)cc1,-4.0,6.5,5.7,-4.2,64.5*,6.2,1.2*,i,
CNc1ncnc2c1cnn2C1CCCCO1 (configuration not stated),-8.0,4.8,-4.8,x,-4.3,-6.0,x,x,
Cc1ccc(S(=O)(=O)c2ccc([N+](=O)[O-])o2)cc1,84.6*,44.3*,93.0*,x,86.2*,49.8,15.9*,i,TLR9-MyD88 cf=50.8*;BLA nonselective=18.7;TLR9 CHO tox=98.8*
CCOc1ccc(NC(=O)Cn2ncc3ccccc32)cc1,-6.4,-3.7,-5.0,x,-1.9,-7.3,x,x,
CCc1nc2c(OCCC3CCCCC3)cccn2c1N(C)C(=O)c1ccc(C)cc1,-2.4,x,0.3,x,x,-3.0,x,x,
COC(=O)c1ccc(-n2c(C)cc(C(=O)CSc3cccc[n+]3[O-])c2C)cc1,4.5,4.9,-2.6,-14.6,2.7,-7.9,x,x,
CC(=O)c1ccc(S(=O)(=O)NCCc2csc(-c3cccnc3)n2)cc1,-0.2,1.5,-0.2,x,-0.7,-1.3,x,x,
Cc1ccc(OCc2nnc(SCc3nc4ccccc4[nH]3)n2Cc2ccco2)cc1,1.2,-6.1,5.5,-5.0,103.8*,34.5,20.4*,i,
CC(OC(=O)c1c2c(nc3ccccc13)/C(=C\c1ccc3c(c1)OCO3)CCC2)C(=O)Nc1ccc(S(N)(=O)=O)cc1 (configuration not stated),15.2,5.3,3.6,12.2,21.4,-0.5,x,x,
CC1CCN(C(C(=O)Nc2ccc3c(c2)OCO3)c2ccccc2)CC1 (configuration not stated),5.0,-6.1,-1.0,x,-0.6,-5.6,97.5,i,
O=C(C(=Cc1ccc(F)cc1)c1ccccc1)c1ccc(O)cc1,-4.1,3.5,2.7,x,-0.3,0.6,x,x,
Oc1c(CN2CCOCC2)cc(COCc2ccccc2)c2cccnc12,12.0,-4.3,-2.4,-0.9,-1.8,-1.2,92.1,i,
Cc1cc2c(cc1C)-n1nnnc1C(N(C)CCc1ccccc1)C(=O)N2 (configuration not stated),11.3,x,7.7,x,x,-10.0,x,x,
c1ccc(CNc2nc(-c3cccnc3)nc3ccccc23)cc1,5.6,8.3,-4.7,x,-10.9,8.4,173.8,i,
COc1ccc(Cl)cc1Nc1nc(C)nc2c1nnn2Cc1ccccc1,-4.4,3.6,-4.4,x,-2.5,-4.1,x,x,
CCCCCCSc1ccc(-c2nc3cnccn3c2NC2CCCCC2)cc1,-2.8,x,-5.3,x,x,-7.0,x,x,
COC(=O)[C@@]12C[C@@H](CC(=O)N3CCCC3)C(=O)N(CCc3ccc(OC)c(OC)c3)C1=CCC(C)(C)C2,-5.1,x,2.7,x,x,-4.2,x,x,
